PubChem BioAssay (Tox21)
Results filed as inconclusive are left out. The source made the active and inactive calls. The call rests on the fitted dose curve; in most records, active means well fitted activation curve with a large enough effect in the repeat runs; inconclusive means weak or mixed curves; inactive means no such curve, though single readings can be large or run the other way.

The compounds below were run against Nuclear receptor subfamily 1 group I member 3 (Homo sapiens) (UniProt Q14994) (assay: qHTS assay to identify small molecule agonists of the constitutive androstane receptor (CAR) signaling pathway (AID 1224839; further: nearly all actives have a fitted effect of over 15% in size;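 on activation: HepG2 cells stably carrying human CAR and a CYP2B6 luciferase reporter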)). Conditions: HepG2 hCAR CYP2B6-luciferase, agonist mode, 24 h; series mostly up to 42.5 µM; activation: at the top concentration.
Chain of Nuclear receptor subfamily 1 group I member 3 (Homo sapiens) (Q14994 whole entry, looked up): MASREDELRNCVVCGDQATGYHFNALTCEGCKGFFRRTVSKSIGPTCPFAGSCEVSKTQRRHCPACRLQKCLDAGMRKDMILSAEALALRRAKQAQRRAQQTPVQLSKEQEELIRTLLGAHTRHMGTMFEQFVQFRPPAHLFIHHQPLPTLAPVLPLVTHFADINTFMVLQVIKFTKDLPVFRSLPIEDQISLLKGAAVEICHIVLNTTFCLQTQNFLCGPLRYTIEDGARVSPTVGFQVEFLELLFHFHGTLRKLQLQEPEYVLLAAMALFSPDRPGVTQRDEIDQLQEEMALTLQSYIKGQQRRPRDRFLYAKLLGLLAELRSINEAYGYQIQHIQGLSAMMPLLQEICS
Source text: National Center for Advancing Translational Sciences [NCATS] NIH Chemical Genomics Center [NCGC] U.S. Environmental Protection Agency [EPA] National Institutes of Environmental Health Sciences [NIEHS] National Toxicology Program [NTP] Assay overview: The constitutive androstane receptor (CAR) is a nuclear receptor which regulates multiple drug metabolizing enzymes (DMEs) and transporters. Activating CAR will generally increase the transcription and subsequent translation of CYP2B6 and CYP3A4. These two DMEs represent about 50% of the drug metabolizing potential in the body. […] Recently, there have also been studies performed indicating CARs role in energy metabolism and cancer therapy. Therefore, inducing CARs activity could have a potential effect on diabetes and cancer. Identifying environmental toxins and compounds which modulate CAR, through the use of the Tox21 10K compound collection, will be an important step in determining the toxicity and potential therapeutic effects these factors will have on the human body.
Assay Protocol Summary: A double-stable (hCAR and CYP2B6-2.2kb) transfected cell line, derived from human hepatoma (HepG2) cells, was utilized for the duration of the quantitative high-throughput screens. The HepG2-CYP2B6-hCAR cells suspended in DMEM culture medium supplemented with 10% FBS, 5 ug/mL blasticidin, 0.5 mg/mL geneticin, 100 U/mL penicillin and 100 ug/mL streptomycin were dispensed at 2500 cells/4 uL/well in 1536-well white solid bottom plates using a Multidrop Combi. After the assay plates were incubated at 37 C/5% CO2 for 4 hrs, 23 nL of compounds at 15 concentrations (from 5-48 columns) or positive control (from 1 to 4 columns) were transferred to the assay plates using a Pintool station. One uL of PK11195, was added using a Flying Reagent Dispenser to generate a final concentration of 0.75 uM PK11195 inside each well. After a 24 hr incubation period at 37 C/5% CO2, four uL of ONE-Glo reagent was added into the assay plates using a Flying Reagent Dispenser. After a 30 min incubation period at room temperature, the luminescence intensity in the assay plates was measured using a ViewLux plate reader.
On the % scale 0 is the no-effect control and ±100 the full control effect; potency means the concentration at half of the fitted maximal effect.

| SMILES | activation | Potency |
| --- | --- | --- |
| CN(Cc1ccc(C(C)(C)C)cc1)Cc1cccc2ccccc12 | 4.66% (inactive) |  |
| CNCCCN1c2ccccc2CCc2ccccc21 | -9.46% (inactive) |  |
| O=C(OCCCCCCOC(=O)c1ccccc1)c1ccccc1 | 9.31% [at 92.4 µM] (inactive) |  |
| COc1ccc(C)cc1[N+](=O)[O-] | 2.78% [at 92.4 µM] (inactive) |  |
| CN(C)c1ccc(CCO)cc1 | -15.8% [at 92.4 µM] (inactive) |  |
| CCOC(=O)C(=O)CCc1ccccc1 | 1.2% (inactive) |  |
| O=C1CCC(=O)O1 | -0.985% [at 92.4 µM] (inactive) |  |
| Nc1cccc([N+](=O)[O-])c1 | 2.32% [at 92.4 µM] (inactive) |  |
| COc1cc2nc(N3CCN(C(=O)C4COc5ccccc5O4)CC3)nc(N)c2cc1OC (stereo not given) | -1.77% (inactive) |  |
| CN1CCC(=C2c3ccccc3Sc3ccccc32)CC1 | -1.31% (inactive) |  |
| CCCOC(C(=O)OC1CCN(C)CC1)(c1ccccc1)c1ccccc1 | 8.28% (inactive) |  |
| CCO[Si](CCCCl)(OCC)OCC | -0.787% [at 92.4 µM] (inactive) |  |
| CCC(=O)O[C@]1(C(=O)CCl)[C@@H](C)C[C@H]2[C@@H]3CCC4=CC(=O)C=C[C@]4(C)[C@@]3(F)[C@@H](O)C[C@@]21C | 0.63% (inactive) |  |
| CCCCC(CC)CN1C(=O)C2C3C=CC(C3)C2C1=O (stereo not given) |  | 30.6 µM (active) |
| C[C@H]1C[C@H]2[C@@H]3CCC4=CC(=O)C=C[C@]4(C)[C@@]3(Cl)[C@@H](O)C[C@]2(C)[C@@]1(O)C(=O)CO | 1.3% (inactive) |  |
| C[N+]1(CC2COC(c3ccccc3)(C3CCCCC3)O2)CCCCC1 (stereo not given) | -3.95% (inactive) |  |
| OC[C@H]1O[C@@H](OCCc2ccc(O)cc2)[C@H](O)[C@@H](O)[C@@H]1O | -2.67% (inactive) |  |
| CCCCOC(=O)CCCCCCCC(=O)OCCCC | -1.1% [at 92.4 µM] (inactive) |  |
| C=CC(=O)OCCOCCOC(=O)C=C | -12.5% [at 92.4 µM] (inactive) |  |
| Nc1ccc([N+](=O)[O-])c(C(F)(F)F)c1 | 4.11% (inactive) |  |

| SMILES | activation | Potency |
| --- | --- | --- |
| CN1Cc2cc(C(=O)N3CCC(C4CCNCC4)CC3)ccc2NC(CC(=O)O)C1=O (stereo not given) | -0.801% (inactive) |  |
| O=C(O)CNCC(=O)O | -0.889% [at 8.39 µM] (inactive) |  |
| CCOC(=O)c1cccnc1 | -2.4% (inactive) |  |
| O=C(O)C1(C(=O)Nc2ccc(Cl)cc2Cl)CC1 |  | 13.7 µM (active) |
| C/C=C/C(=O)CC | 1.56% [at 19 µM] (inactive) |  |
| COCC(C)OC(C)=O (stereo not given) | 4.47% [at 92.4 µM] (inactive) |  |
| CC(=O)OC[C@H]1O[C@@H](n2ncc(=O)[nH]c2=O)[C@H](OC(C)=O)[C@@H]1OC(C)=O | 0.94% (inactive) |  |
| C[C@@H]1C[C@H]2[C@@H]3CCC4=CC(=O)C=C[C@]4(C)[C@@]3(F)[C@@H](O)C[C@]2(C)[C@@]1(O)C(=O)COC(=O)c1ccncc1 | 7.18% (inactive) |  |
| CCO[C@H](Cc1ccc(OCCc2ccc(OS(C)(=O)=O)cc2)cc1)C(=O)O | 6.01% (inactive) |  |
| COc1ccc(-c2nc3ccc(C4=NNC(=O)CC4C)cc3[nH]2)cc1 (stereo not given) |  | 3.76 µM (active) |
| CCCC(=O)Nc1ccc(O)c(C(C)=O)c1 | 4.64% (inactive) |  |
| CCCCCCCN | -0.855% [at 92.4 µM] (inactive) |  |
| CCOc1ccc(N=Nc2ccc(/C=C/c3ccc(N=Nc4ccc(OCC)cc4)cc3S(=O)(=O)O)c(S(=O)(=O)O)c2)cc1 | -2.73% [at 92.4 µM] (inactive) |  |
| CCCn1cnc2c1c(=O)n(CCCCC(C)=O)c(=O)n2C | -0.0361% (inactive) |  |
| Clc1ccc2c(c1)CCc1cccnc1C2=C1CCNCC1 | -19.4% (inactive) |  |
| Brc1c2ccccc2c(Br)c2ccccc12 | 11.6% [at 8.39 µM] (inactive) |  |
| CCC(Cl)CCC(Cl)C(Cl)CC(Cl)C(Cl)C(Cl)CCl (stereo not given) | -1.73% [at 92.4 µM] (inactive) |  |
| CN(C)CCOC(c1ccccc1)c1ccc(Br)cc1 (stereo not given) | -0.0184% (inactive) |  |
| CC1CCC(=O)C1=O (stereo not given) | -1.19% [at 92.4 µM] (inactive) |  |
| CCN(CC)CCNC(=O)c1cc(Br)c(N)cc1OC | 10.5% (inactive) |  |
